Rows were chosen to be rich in hits. Some 3.5% of all compounds tested hit in one or more screens of this group.
GPR151 activ – activators of human GPR151, primary screen, cell-based, PathHunter beta-arrestin, luminescence. G-protein coupled receptor 151 (Homo sapiens), Q8TDV0. PathHunter beta-arrestin GPR151 cells. activation, % at 11.2 µM. 1% of 650,000 active. AID 1508602, 2020; in the data active = activation above about 4.9%;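 note: 0% = median of compound wells and 100% = cells with positive control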
FBW7 act – FBW7 E3 ligase activators, primary screen, biochemical, AlphaScreen, human; F-box/WD repeat-containing protein 7 (Homo sapiens), Q969H0; AlphaScreen FBW7–phospho-cyclin E peptide binding, activator screen; normalized activity (activation), % at 26.1 µM; 0.13% of 650,000 active; AID 1259310, 2017; in the data active = normalized activity above about 1.9%;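 note: purified mutant Fbw7 with reduced substrate affinity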
Target sequence (Q969H0 whole entry, looked up): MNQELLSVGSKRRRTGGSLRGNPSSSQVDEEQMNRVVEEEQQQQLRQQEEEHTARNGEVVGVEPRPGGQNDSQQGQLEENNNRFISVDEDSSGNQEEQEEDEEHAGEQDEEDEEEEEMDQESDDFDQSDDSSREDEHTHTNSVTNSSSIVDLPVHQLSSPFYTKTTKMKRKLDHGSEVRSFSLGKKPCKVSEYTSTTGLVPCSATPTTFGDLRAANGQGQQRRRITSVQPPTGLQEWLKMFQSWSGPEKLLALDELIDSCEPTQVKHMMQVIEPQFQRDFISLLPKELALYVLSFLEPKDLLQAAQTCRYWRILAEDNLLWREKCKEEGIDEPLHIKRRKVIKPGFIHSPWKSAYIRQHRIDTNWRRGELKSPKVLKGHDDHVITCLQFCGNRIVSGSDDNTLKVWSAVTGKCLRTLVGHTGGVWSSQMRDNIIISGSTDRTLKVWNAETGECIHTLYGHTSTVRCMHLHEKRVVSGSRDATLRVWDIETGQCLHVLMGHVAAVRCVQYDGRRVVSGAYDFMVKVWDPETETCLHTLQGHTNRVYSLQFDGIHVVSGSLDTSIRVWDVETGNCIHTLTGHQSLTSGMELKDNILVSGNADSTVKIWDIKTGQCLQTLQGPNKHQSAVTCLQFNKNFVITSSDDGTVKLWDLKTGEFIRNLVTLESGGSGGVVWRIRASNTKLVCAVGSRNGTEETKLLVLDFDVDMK
MITF inh – MITF inhibitors, primary screen, biochemical, AlphaScreen, human; 0.91% of 650,000 active; Microphthalmia-associated transcription factor (Homo sapiens), O75030; AlphaScreen MITF homodimerization, bead proximity signal; inhibition, % at 2.6 µM; AID 1259374, 2018; in the data active = inhibition above about 50%;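 note: 0% = vehicle wells with protein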
TEAD-YAP block – TEAD-YAP interaction inhibition, primary screen, TEAD-YAP interaction inhibitor project, luminescence, HEK-TIYL cells; TEAD-Gal4/YAP UAS-luciferase luminescence; inhibition, % at 9.12 µM; 1.4% of 640,000 active; AID 1259422, 2018; in the data active = inhibition above about 32%;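 note: 0% = median of test compound wells and 100% = reference inhibitor wells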
MITF confirm – MITF inhibitors, retest of hits, confirmation, biochemical, AlphaScreen, triplicate; inhibition, % at 2.6 µM; 16% of 4,700 active; shares compounds with MITF inh; AlphaScreen MITF homodimerization, biotin/His-MITF beads;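 active = inhibition above a cutoff derived from the DMSO control wells, cut at about 28% in these data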;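 note: 0% = MITF dimer wells with DMSO only; inhibitors lower the bead chemiluminescence by keeping MITF from dimerizing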
AS interf DR – AlphaScreen optical interference compounds, dose response, counter-screen, biochemical, HTS; shares compounds with MITF inh; AlphaScreen optical interference counterscreen, cell-free; IC50, µM; 6% of 480 active; AID 1259373, 2018; call rule not given here
AlphaScreen intf2 – AlphaScreen optical interference compounds, counter-screen for MITF inhibitor project, biochemical, triplicate; shares compounds with MITF inh; LysRS AlphaScreen counterscreen, signal interference; inhibition, % at 2.6 µM; 7.6% of 4,700 active; AID 1259376, 2018;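 active = inhibition above a cutoff derived from the DMSO control wells, cut at about 30% in these data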
Starred values were filed as active, the others as inactive; . = no result shown.

SMILES	GPR151 activ	FBW7 act	MITF inh	TEAD-YAP block	MITF confirm	AS interf DR	AlphaScreen intf2
O=C1N/C(=C/c2cccn2-c2ccccc2)C(=O)N1Cc1ccccc1F	-1	0	55*	13	3	.	0
COCCCNCCOc1cc(C)ccc1C(C)(C)C	0	0	34	5	.	.	.
O=C(/C=C/c1ccco1)NC(=S)Nc1cc(C(=O)O)ccc1Cl	-1	0	63*	10	69*	>6.5	7
CN(Cc1ccccc1)C1CCN(Cc2cccnc2)CC1	3	0	72*	-7	-3	.	-1
CC(C)n1c(-c2cccs2)nc2c(NCc3cccc(C(F)(F)F)c3)ncnc21	3	0	-13	1	.	.	.
Fc1ccc(N2CCN(Cc3ccc(Br)o3)CC2)cc1	2	0	51*	0	3	.	6
CN(CCC#N)C(=O)COC(=O)c1c2c(nc3ccccc13)/C(=C/c1ccco1)CC2	1	0	73*	-25	80*	>6.9	-4
O=C(C1CCCN(Cc2cccc([N+](=O)[O-])c2)C1)N1CCc2ccccc2C1 (stereo unspecified)	0	0	51*	8	9	.	17
Brc1ccc(CN2CCN(c3ccccn3)CC2)o1	-1	1	52*	5	6	.	2
Cn1c(SCc2ccccc2)nnc1C1CCCN(Cc2ccccn2)C1 (stereo unspecified)	0	0	61*	-3	36*	.	93*
O=C(N/N=C/c1ccccn1)C1=NNC(=O)C1CCO (stereo unspecified)	0	-1	65*	-6	31*	.	96*
COc1ccc(N2C(=O)c3ccccc3NC2c2ccccc2Cl)cc1 (stereo unspecified)	-1	0	-1	-9	.	.	.
CCOc1cccc(OCCCCN2CCN(C)CC2)c1	-2	0	71*	2	13	.	14
CCCCc1nc2ccccc2c(NC(=O)CN(CCCC)CCCC)c1CCC	2	0	83*	-7	15	.	-10
CCN1CCN(CCCOc2ccc(Cl)cc2Br)CC1	2	0	68*	-15	14	.	20
CCOC(=O)c1ccc(NC(=S)NC(=O)/C=C/c2ccco2)cc1	0	0	69*	-1	4	.	3
CC(C(=O)Nc1ccc(C#N)cc1)N1CCN(S(=O)(=O)c2ccccc2F)CC1 (stereo unspecified)	0	0	85*	-1	11	.	5
c1ccc(CNCc2cccc3ccccc23)nc1	4	-1	9	-44	.	.	.
Cc1ccc(NCc2ccc(O)c3ncccc23)cc1	-1	-2	53*	2	105*	.	100*
C=CCNc1ncnc2c1c(-c1ccccc1)cn2-c1ccc(C)cc1	-1	0	6	2	.	.	.
COc1cccc(C(=O)NCCCc2ccccc2)c1OC	0	0	20	-28	.	.	.
Cc1cc(C)cc(OCCCCn2cncn2)c1	0	0	61*	0	1	.	5
COc1ccc(CN2CCN(Cc3c[nH]c4ccccc34)CC2)cc1	-2	0	64*	1	-15	.	6
CN(C)c1cccc(Nc2nc3ncnc(NCCCN4CCCC4=O)c3[nH]2)c1	2	0	53*	-3	4	.	15
CCOC(=O)N1CCN(C(=O)C2c3ccccc3C(=O)N(c3ccc(OC)cc3)C2c2ccc(OC)cc2)CC1 (stereo unspecified)	2	0	2	2	.	.	.
COCCn1nnnc1C(c1ccc(OC)cc1)N1CCN(c2ccccc2OC)CC1 (stereo unspecified)	2	0	-4	1	.	.	.
Cc1ccc(CC(=O)Nc2sccc2C#N)c(C)c1	-1	0	5	-22	.	.	.
